# GALK inhibitor: GALK (human) enzyme inhibition; P51570; recombinant GALK, Kinase-Glo ATP luminescence, 1 h; Potency, µM (highest dose often 57.5 µM), for inactives: at the highest dose activity, negative = inhibition, hits mostly inhibitors; 44,000 tested, under 10 active; AID 1347072;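 note: plate controls were full GALK reaction for no effect and reaction lacking GALK for full effect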
#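 Reactions with and without enzyme served as controls. GALK at 5 nM phosphorylates 100 uM galactose using 35 uM ATP (HEPES pH 8.0, Mg2+) for 1 h at RT, with luminescence read 10 min after adding Kinase-Glo Plus.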
# B2AR arrestin ag: agonists recruiting beta-arrestin to human beta2-adrenergic receptor; 44,000 tested, under 10 active; Potency, µM (series often up to 46.1 µM), hits mostly activators; HTLA Tango cells, beta-arrestin recruitment, luciferase luminescence, 18 h;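 note: potency is the fitted concentration of half-maximal effect; 0% = DMSO and full agonism = EC100 isoproterenol or metaproterenol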
# Target sequence (P07550 whole entry, looked up): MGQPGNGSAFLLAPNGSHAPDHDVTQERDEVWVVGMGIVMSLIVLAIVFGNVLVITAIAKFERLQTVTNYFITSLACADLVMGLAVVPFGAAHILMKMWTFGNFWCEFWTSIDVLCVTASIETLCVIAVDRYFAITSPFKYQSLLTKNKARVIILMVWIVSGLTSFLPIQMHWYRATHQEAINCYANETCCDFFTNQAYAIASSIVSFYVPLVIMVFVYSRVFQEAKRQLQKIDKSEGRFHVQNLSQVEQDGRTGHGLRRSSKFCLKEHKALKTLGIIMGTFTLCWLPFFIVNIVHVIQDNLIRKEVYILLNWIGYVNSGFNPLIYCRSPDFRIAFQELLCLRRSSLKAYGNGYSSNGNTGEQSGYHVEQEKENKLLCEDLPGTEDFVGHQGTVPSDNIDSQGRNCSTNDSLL
#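 First, Tango cells carrying beta2-AR and beta-arrestin fusions received compound up to 46 microM. After 18 hr at 37 degrees C, luciferase substrate was added for 15 minutes, then luminescence gave %Activity for curve fitting.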
# GPR32 ag: GPR32 (DRV1) agonism, beta-arrestin recruitment | hit rate 2.5% among 48,000 | activation, % at 76.9 µM | CHO-K1 GPR32 beta-arrestin PathHunter luminescence, 90 min; zero percent set by DMSO-only wells | AID 1346428 | O75388;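 active = activation of at least 60% and not above a set upper limit, about 1 call in 100 departs from these limits; inconclusive = activation of 40% to 60%, or above that upper limit; inactive = activation under 40%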; note: 0% is about no effect
#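 CHO-K1 cells stably expressing ProLink-tagged GPR32 and Enzyme Activator-tagged beta-arrestin were seeded at 2,500 cells/well overnight, exposed to compounds for 90 min at 37 °C, then read by beta-Gal complementation chemiluminescence after 1 h detection reagent.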
# PTAP-TSG101 blk: inhibitors of HIV-1 PTAP binding to human TSG101, validation | Q99816 | AID 1347069 | 44,000 tested, under 10 active | Potency, µM (doses to about 115 µM), most hits filed as inhibitors | Fluorescence polarization, FITC-PTAP peptide/Tsg101, 20 min; note: potency is the fitted concentration of half-maximal effect; 0% is about no effect
#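 qHTS FP binding, 20 min r.t.: 10 uM Tsg101 domain + 50 nM FITC-PTAP peptide, pH 7.5 HEPES buffer with TCEP and EDTA.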
# Starred values were filed as active, the others as inactive; i = inactive; ? = inconclusive; nt = not tested or not shown. Most compounds without a hit are left out; they make up all but 2.5% or so of the library. Unless noted, calls come from the whole dose curve; as a rule, active = well fitted curve in the direction sought with a large enough effect; inconclusive = small, poorly fitted or top-dose-only effect, or another doubt; inactive = no such curve, though single readings can be large; an effect the other way counts as inactive or inconclusive.
SMILES,GALK inhibitor,B2AR arrestin ag,GPR32 ag,PTAP-TSG101 blk
CCOC(=O)N1CCc2c(sc(NCc3sccc3C)c2C(=O)Nc2ccc(OC)cc2OC)C1,-3%,i,117*,i
Cc1ccc(-c2ccccc2C#N)cc1,nt,nt,-44,nt
COc1cccc(NS(=O)(=O)c2ccc3c(c2)N(C)C(=O)CC(=O)N3C)c1,3%,i,2,i
CCc1cccc(NC(=O)c2nnn(Cc3ccc(SC)cc3)c2N)c1,5%,i,62*,i
COc1cccc(NC(=O)Cn2c(=O)oc3cc(S(=O)(=O)N4CCCCC4)ccc32)c1,1%,i,116*,i
CCOC(=O)c1ccc(NC(=O)CN2C(=O)C(C)(C)c3ccccc32)cc1,1%,i,109*,i
Cc1cc2c(cc1CC(=O)c1sccc1S(=O)(=O)Nc1onc(C)c1Cl)OCO2,nt,nt,23,nt
COc1ccc(C(=O)Nc2ccc(-c3nc4cc(C)ccc4o3)c(O)c2)cc1,0%,i,44,i
COc1ccc(CCNC(=O)CCCn2c(=O)c3ccccc3n(CC(=O)Nc3cccc(C)c3)c2=O)cc1OC,1%,i,-5,i
CSc1cccc(N2C(=O)N(Cc3ccc([N+](=O)[O-])cc3)c3ccccc3S2(=O)=O)c1,-1%,i,-5,i
CN(C)[C@@H](CCOc1cccc2ccccc12)c1ccccc1,nt,nt,4,nt
CCCOC(=O)c1cccc(Nc2nc(C(=O)OCC)nc3ccccc23)c1,-2%,i,93*,i
Cc1ccc(NC(=O)CSc2nnc(-c3cc4occc4n3C)n2-c2ccccc2C)c(C)c1,3%,i,-21,i
CC(=O)c1cccc(NC(=O)c2nc3ccccc3n(C)c2=O)c1,6%,i,62*,i
CC1CCc2onc(C(=O)N3CCN(c4ccc(Cl)cc4)CC3)c2C1 (stereo not given),2%,i,-18,i
COc1cc(NC(=O)c2nc3ccccc3n(C)c2=O)cc(OC)c1OC,0%,i,13,i
COc1ccc(NS(=O)(=O)c2ccc(NS(=O)(=O)c3ccc4c(c3)OCCO4)cc2)cc1,0%,i,68*,i
COc1ccc(-c2noc(COc3ccc(C)cc3C)n2)cc1OC,2%,i,-23,i
Nc1c(C(=O)Nc2ccc(C(F)(F)F)cc2)sc2nc(-c3cccs3)ccc12,0%,i,71*,i
COc1cc2c(cc1NC(=O)COc1cc(C)ccc1C)oc1ccccc12,-3%,i,-12,i
CCCOc1ccc(CC2C(=O)Nc3ccc(Br)cc32)cc1 (stereo not given),-1%,i,78*,i
CCCCC(=O)Nc1cccc(-c2nc3ccccc3s2)c1,5%,i,92*,i
Cc1c(Cl)cccc1NS(=O)(=O)c1ccc2[nH]cc(C(=O)NC3CCCC3)c(=O)c2c1,-2%,i,101*,i
COc1ccc(-c2nc3scc(CCNC(=O)c4cccc(Br)c4)n3n2)cc1,4%,i,71*,i
COc1cc(Cl)c(NC(=O)CN(C)S(=O)(=O)c2ccc3c(c2)CCCC(=O)N3)c(OC)c1,-2%,i,67*,i
SMILES,GALK inhibitor,B2AR arrestin ag,GPR32 ag,PTAP-TSG101 blk
COc1ccc(-c2nc(C)c(CCNC(=O)Cc3ccc(F)cc3)s2)cc1OC,-7%,i,11,i
Cc1cc(NC(=O)CN2C(=O)C(C)(C)c3ccccc32)ccc1Br,2%,i,22,i
CCOc1c(N2CCOCC2)cnn(C)c1=O,nt,nt,-16,nt
O=C(N/N=C/c1ccccc1O)c1ccncc1,nt,nt,96*,nt
CCOc1ccccc1N1CC(c2nc3ccccc3n2CCOc2ccc(C(C)(C)C)cc2)CC1=O (stereo not given),-13%,i,73*,i
COc1ccc2c(CNCc3ccco3)c(C(=O)O)n(Cc3cccc(F)c3)c2c1,3%,i,-2,i
O=C(CC(c1cccs1)N1Cc2ccccc2C1=O)Nc1ccccc1 (stereo not given),2%,i,30,i
O=S(=O)(Nc1nc2n(n1)C(c1ccccc1)C=C(c1ccc(Cl)cc1)N2)c1ccccc1 (stereo not given),0%,i,72*,?
CCCn1ccc2c(OCC(=O)NCc3ccccc3Cl)cccc2c1=O,-2%,i,69*,i
CCCCN(CCCC)CC(O)Cn1cc(/C=C/C(=O)c2ccccc2)c2ccccc21 (stereo not given),7%,i,88*,i
CCCC1(C)C(C#N)(C#N)C1(C#N)C#N,nt,nt,-28,nt
COc1ccc(CNC(=O)C2CCCN(c3nnc(C)c4c(C)n(-c5ccc(C)cc5)nc34)C2)cc1 (stereo not given),3%,i,-1,i
O=S(=O)(Nc1nc2n(n1)C(c1ccc(F)cc1)C=C(c1ccccc1)N2)c1ccc(Cl)cc1 (stereo not given),-10%,i,?,i
Cc1ccc(NC(=O)CSc2nc3ccc(NC(=O)CCc4ccccc4)cc3s2)cc1,8%,i,66*,i
Cc1ccccc1NC(=O)Nc1ccc2nc(N3CCN(C)CC3)cc(C)c2c1,-1%,i,31,i
CC(C)CCOc1ccc(Oc2nc(N(C)C)nc(N(C)C)n2)nn1,2%,i,-9,i
COc1ccccc1C(=O)N(Cc1nc(-c2cccc(C)c2)no1)C(C)C,8%,i,87*,i
C#C[C@]1(O)CC[C@H]2[C@@H]3CCc4cc(OC5CCCC5)ccc4[C@H]3CC[C@@]21C,nt,nt,68*,nt
COc1cc(C(=O)N2CCC(c3nc4ccccc4o3)CC2)cc(OC)c1OC,1%,i,8,i
CCOc1ccc(NC(=O)NCCCN2CCN(c3ccc(F)cc3)CC2)cc1,2%,i,9,i
Cc1cc(C)cc(NS(=O)(=O)c2ccc3[nH]cc(C(=O)NCc4ccccc4Cl)c(=O)c3c2)c1,0%,i,-13,i
O=C(O)[C@H](O)c1ccccc1,nt,nt,1,nt
C/C(=N/NC(=O)c1ccncc1)C(=O)O,nt,nt,-37,nt
COc1cc(CNCCSc2nnnn2C)ccc1OCc1ccccc1C,9%,i,73*,i
Cc1cccc(NS(=O)(=O)c2ccc(-n3cccn3)cc2)c1C,3%,i,73*,i
CN1Cc2cc(C(=O)N3CCC(C4CCNCC4)CC3)ccc2NC(CC(=O)O)C1=O (stereo not given),nt,nt,-7,nt
COc1ccc(-c2cc(C(F)(F)F)nc(S(C)(=O)=O)n2)cc1,0%,i,109*,i
NS(=O)(=O)c1ccc(CCNc2nccn(-c3cccc(C(F)(F)F)c3)c2=O)cc1,-3%,i,63*,i
CCn1c(=O)cc(OCC(=O)N2CCN(c3ccc(F)cc3)CC2)c2ccccc21,0%,i,29,i
CCOC(=O)c1[nH]cnc1C(=O)Nc1cccc(OC)c1,-2%,i,16,i
